Reference: the supplement of paper PMC9694430

What was measured:
Experiment in all cases: thermal shift delta Tm vs DMSO control; higher = stronger stabilization (binding)
Details in all cases: 12.5 µM; protein concentration 2 µM
[1] = test system: LOC_OS04G57630-cb004
Method in brief: (§1)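 Heating from 25°C to 95°C at 0.05°C/s, fluorescence was recorded for 19.5 μl wells of 2 μM E. coli-expressed, purified rice kinase domain in 100 mM potassium phosphate pH 7.5, 150 mM NaCl, 10% glycerol and 5 × SYPRO Orange with compound in DMSO. Boltzmann fits gave melting temperatures for this differential scanning fluorimetry assay. The shift reported is the mean of three replicates against the DMSO-only protein.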

[2] = test system: LOC_OS05G07850-cb002
Method in brief: as §1

[3] = test system: LOC_OS05G16824-cb004
Method in brief: as §1

[4] = test system: LOC_OS05G28520-cb001
Method in brief: as §1

[5] = test system: LOC_OS05G30820-cb001
Method in brief: as §1

[6] = test system: LOC_OS05G43570-cb004
Method in brief: as §1

[7] = test system: LOC_OS06G16330-cb003
LOC_OS06G16330-cb003, sequence (as listed by the source): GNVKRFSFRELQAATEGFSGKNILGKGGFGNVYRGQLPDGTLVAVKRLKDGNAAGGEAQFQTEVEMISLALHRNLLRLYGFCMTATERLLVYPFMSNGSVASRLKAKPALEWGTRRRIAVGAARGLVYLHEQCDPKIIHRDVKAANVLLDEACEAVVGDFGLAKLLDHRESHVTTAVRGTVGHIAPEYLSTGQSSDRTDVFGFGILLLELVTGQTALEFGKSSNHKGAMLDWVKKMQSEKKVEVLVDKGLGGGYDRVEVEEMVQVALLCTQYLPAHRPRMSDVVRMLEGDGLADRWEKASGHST
Method in brief: as §1

[8] = test system: T1, LOC_OS06G22820-cb001
T1 sequence (whole entry): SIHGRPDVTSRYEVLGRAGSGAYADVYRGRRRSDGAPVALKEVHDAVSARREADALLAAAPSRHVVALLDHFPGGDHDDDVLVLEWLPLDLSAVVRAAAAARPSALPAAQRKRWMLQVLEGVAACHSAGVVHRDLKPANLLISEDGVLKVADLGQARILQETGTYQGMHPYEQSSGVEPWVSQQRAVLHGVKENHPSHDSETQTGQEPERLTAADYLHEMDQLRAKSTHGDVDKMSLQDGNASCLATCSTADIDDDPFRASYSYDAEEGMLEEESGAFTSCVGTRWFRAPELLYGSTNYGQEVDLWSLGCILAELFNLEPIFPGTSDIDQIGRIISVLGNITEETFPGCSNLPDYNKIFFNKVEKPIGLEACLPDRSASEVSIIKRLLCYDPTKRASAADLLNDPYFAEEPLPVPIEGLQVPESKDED
Method in brief: as §1

[9] = test system: LOC_OS07G06570-cb004
Method in brief: as §1

[10] = test system: LOC_OS07G07230-cb001
Method in brief: as §1
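Further: purified Escherichia coli-expressed rice kinase domain construct.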

Compound	thermal shift delta Tm [1] [°C]	thermal shift delta Tm [2] [°C]	thermal shift delta Tm [3] [°C]	thermal shift delta Tm [4] [°C]	thermal shift delta Tm [5] [°C]	thermal shift delta Tm [6] [°C]	thermal shift delta Tm [7] [°C]	thermal shift delta Tm [8] [°C]	thermal shift delta Tm [9] [°C]	thermal shift delta Tm [10] [°C]
C[S+]([O-])c1ccc(-c2nc(-c3ccc(F)cc3)c(-c3ccncc3)[nH]2)cc1 (stereo not given)	0.89	1.83	-0.97	1.26	0.6	1.12	0.69	0.87	1.21	0.43
O=C(Nc1ccccc1C(=O)NC1CCCCNC1=O)c1cc2ccccc2s1 (stereo not given)	0.09	0.55	-1.58	0.54	0.1	0.18	-0.39	0.25	1.21	0.41
COc1cc2/c(=N/c3ccc(Br)cc3F)nc[nH]c2cc1OCC1CCN(C)CC1 [Vandetanib (ZD6474)]	2.9	9.77	2.5	0.62	0.52	-0.25	9.59	1.8	4.17	0.94
N#Cc1cccc(-c2c[nH]c3ncnc(N4CCOCC4)c23)c1	0.05	12.3	1	0.3	0.46	0.26	3.82	0.53	0.63	0.58
CNC(=O)c1ccccc1Sc1ccc2c(/C=C/c3ccccn3)n[nH]c2c1 [Axitinib]	0.24	5.45	0.17	-0.35	0.45	0.48	2.75	0.73	1.05	0.76
C[C@@H](Oc1ccc2[nH]nc(/C=C/c3cnn(CCO)c3)c2c1)c1c(Cl)cncc1Cl	8.94	16	12.1	1.22	6.07	0.92	15.1	-0.35	0.87	0.66
CC1(C)CNc2cc(NC(=O)c3cccnc3NCc3ccncc3)ccc21 [Motesanib Diphosphate (AMG-706)]	-0.11	0.52	-3.02	0.68	0.49	0.21	-0.19	0.37	0.75	0.81
O=S(=O)(c1cccc2c(I)cccc12)N1CCCNCC1	-0.05	0.78	1.61	0.14	0.08	0.32	0.09	0.37	1.9	0.16
CN(C)C/C=C/C(=O)Nc1ccc(C(=O)Nc2cccc(Nc3ncc(Cl)c(-c4c[nH]c5ccccc45)n3)c2)cc1	2.1	11.2	11.9	4.57	5.85	1.59	11.2	0.86	1.53	0.68
CN1CCN(C2CCN(C(=O)Nc3cc(Oc4ccc(NC(=O)C5(C(=O)Nc6ccc(F)cc6)CC5)c(F)c4)ccn3)CC2)CC1 [Golvatinib (E7050)]	0.73	5.87	-0.83	6.78	0.39	0.58	2.41	0.51	1.02	0.08
O=C(Nc1cccc(Nc2ncc(Br)c(NCCc3cnc[nH]3)n2)c1)N1CCCC1	7.51	10.4	13.2	-0.09	6.02	0.65	8.57	0.67	0.48	1.02
CC(C)(C)c1cc(NC(=O)Nc2ccc(Oc3ccnc4[nH]c(=O)cnc34)cc2F)n(-c2ccccc2)n1	10.3	12.5	0.62	0.57	0.39	0.48	5.36	0.49	1.22	-0.1
CC1=C(C(=O)Nc2ccc3[nH]ncc3c2)C(c2ccc(F)cc2)NC(=O)N1 (stereo not given)	0.17	1.88	-1.25	0.01	0	1.03	1.01	0.88	1.97	0.55
Cc1c(C(=O)N2CCOc3ccc(-c4ccc(N)nc4)cc3C2)ccc(S(C)(=O)=O)c1F	0.14	0.91	-4.24	0.33	0.36	0.13	1.82	0.73	0.94	0.23
C#Cc1cccc(Nc2ncnc3cc(OC)c(OCCCCCCC(=O)NO)cc23)c1	0.04	7.33	-6.18	0.35	0.58	0.66	1.72	0.49	0.91	-0.06
Nc1ncnc2n[nH]c(Nc3ccc(F)cc3)c12	-0.19	8.51	1.59	0.61	0.77	0.52	2.45	0.73	1.75	0.82
Nc1ncc(-c2ccnc(Nc3ccncc3)n2)c(CC2CC2)n1	0.81	7.15	0.92	0.45	0.44	0.4	3.58	0.78	1.03	-0.19
CCS(=O)(=O)N1CC(CC#N)(n2cc(-c3ncnc4[nH]ccc34)cn2)C1	-0.03	4.2	-0.69	0.54	0.72	0.88	2.6	0.77	1.1	0.82
O=c1c(O)c(-c2ccc(O)c(O)c2)oc2cc(O)cc(O)c12 [Quercetin]	0.22	10.2	3.82	0.95	0.67	1.19	5.31	1.15	-0.26	-0.07
C[C@H](NC(=O)c1c(N)nn2cccnc12)c1cc2cccc(C#Cc3cnn(C)c3)c2c(=O)n1-c1ccccc1	-0.07	0.09	2.93	0.27	0.07	0.11	-0.63	0.3	1.69	0.62
